Several values for one entry are separate records, joined by “and”; a condition that tells them apart may be missing. Identical values can stand only once. The whole screen tested about 150,000 compounds, of which about 6,500 (4.3%) were called active. Not shown: some 12% with an inconclusive outcome. The sample as a whole holds a higher share of actives than the screen did. Unmarked numbers belong to inactive results. Calls follow the shape of the dose curve; as a rule, active = well fitted inhibition curve with a large enough effect (not every such curve was filed as active); inconclusive = small, poorly fitted or top-dose-only effect, or another doubt; inactive = no such curve, though single readings can be large or run the other way.
biological target: 15-hydroxyprostaglandin dehydrogenase [NAD(+)] (Homo sapiens) (UniProt P15428); assay: qHTS Assay for Inhibitors of HPGD (15-Hydroxyprostaglandin Dehydrogenase); conditions: purified HPGD, NADH fluorescence kinetic, PGE2 substrate; activity change, negative = inhibition: hits give low values
Sequence (P15428 whole entry, looked up): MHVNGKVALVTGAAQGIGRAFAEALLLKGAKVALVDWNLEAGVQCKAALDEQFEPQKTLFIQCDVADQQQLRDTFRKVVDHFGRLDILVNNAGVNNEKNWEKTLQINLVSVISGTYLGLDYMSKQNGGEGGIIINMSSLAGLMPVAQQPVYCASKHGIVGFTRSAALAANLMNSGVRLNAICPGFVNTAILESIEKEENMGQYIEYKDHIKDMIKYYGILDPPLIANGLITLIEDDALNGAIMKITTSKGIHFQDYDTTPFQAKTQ
Text: Human 15-Hydroxyprostaglandin dehydrogenase (HPGD) catalyzes the inactivation of prostaglandin E2, and plays a major role in cancer biology by antagonizing the oncogenic potential of cyclooxygenase type 2 (COX2). Assays are available, based on absorbance/fluorescence increase of NADH with the substrate 15-OH prostaglandin E2. References 1. Myung SJ, Rerko RM, Yan M, Platzer P, Guda K, Dotson A, Lawrence E, Dannenberg AJ, Lovgren AK, Luo G, Pretlow TP, Newman RA, Willis J, Dawson D, Markowitz SD. 15-Hydroxyprostaglandin dehydrogenase is an in vivo suppressor of colon tumorigenesis. […] 2. Yan M, Rerko RM, Platzer P, Dawson D, Willis J, Tong M, Lawrence E, Lutterbaugh J, Lu S, Willson JK, Luo G, Hensold J, Tai HH, Wilson K, Markowitz SD. 15-Hydroxyprostaglandin dehydrogenase, a COX-2 oncogene antagonist, is a TGF-beta-induced suppressor of human gastrointestinal cancers. Proc Natl Acad Sci U S A. 2004 Dec 14;101(50):17468-73. 3. Yang L, Amann JM, Kikuchi T, Porta R, Guix M, Gonzalez A, Park KH, Billheimer D, Arteaga CL, Tai HH, Dubois R, Carbone DP, Johnson DH. Inhibition of Epidermal Growth Factor Receptor Signaling Elevates 15-Hydroxyprostaglandin Dehydrogenase in Non-Small-Cell Lung Cancer. Cancer Res. 2007 Jun 15;67(12):5587-5593. Inhibition of HPGD activity was screened by utilizing prostaglandin as an electron donor and NAD+ as an electron acceptor/cofactor. An increase in the fluorescence intensity due to conversion of NAD+ to NADH was used to measure the enzyme activity. NIH Chemical Genomics Center [NCGC] Structural Genomics Consortium [SGC]
Buffer: 50 mM Tris-HCl, 0.01% Tween 20, pH 8. Enzyme Buffer: 50 mM Tris-HCl, 0.5 mM NAD+ and 0.01% Tween 20, pH 8. Reagents/Controls: Buffer in columns 3 and 4 as negative control (no enzyme). Substrate/cofactor solution: 1 mM NAD+ and 30 uM prostaglandin (Sigma, prostaglandin E2, # P5640) final concentrations dispensed throughout the plate. Enzyme: 20 nM HPGD final concentration in columns 1, 2, 5-48. Column 1 and 2 is neutral (100% activity). A titration of control inhibitor GW5074 (G6416 Sigma-Aldrich, St. Louis, MO) top concentration 10 mM in DMSO, then 1:2 dilution for a total of 16 concentrations in duplicate) was pin-transferred into column 2. Assay Steps: Three uL of enzyme were dispensed to 1536-well Greiner black solid bottom plates. Compounds and control inhibitor (23 nL) were transferred via Kalypsys PinTool. The plates were incubated for 15 min at room temperature, and then 1 uL of substrate/cofactor solution was added to start the reaction. The plates were immediately transferred to and read 5 times every 30 seconds on ViewLux High-throughput CCD imager (Perkin-Elmer) using 360 nm excitation and 450 nm emission fluorescence protocol. The fluorescence intensity difference between the last and the first time points was used to compute reaction progress.
% is scaled to controls: 0 for no effect and ±100 for the full control effect; potency is read from the fitted curve at half-maximal effect.

| Structure (SMILES) | Potency | activity change, negative = inhibition |
| --- | --- | --- |
| O=C(O)C[C@@H]1NC(=O)[C@H](Cc2ccccc2)NC1=O |  | -8.82% |
| COc1ccc2c(c1)c(=O)c(C(=O)c1ccc(Cl)cc1)cn2CC(=O)Nc1ccc(F)cc1 |  | -6.67% |
| CSC1=N/C(=C\c2ccc3c(c2)OCO3)C(=O)S1 |  | -15.7% |
| O=C(CN1CCN(c2ccc(Cl)cc2)CC1)N1CCCC1 |  | -1.51% |
| COc1ccc(C(=O)O/N=C(\N)Cc2ccc(Cl)cc2Cl)cc1OC |  | -15.7% |
| S=c1[nH]nc(-c2ccco2)n1/N=C/c1ccc(Br)s1 | 2.82 µM (active) |  |
| Cc1nnc(SCC(=O)Nn2cnnc2)s1 |  | -0.465% |
| C=CCN(CC=C)S(=O)(=O)c1ccc(C(=O)Nc2nc3c(s2)CCc2ccccc2-3)cc1 |  | -28.8% |
| CCN=C1S/C(=C\c2cc(Br)ccc2OCC(=O)OCC)C(=O)N1CC |  | 51.2% |
| COC(=O)C(C(=O)OC)C1c2ccccc2C=C(C2CC2)N1C(=O)OC (centres undefined) |  | -11% and -4.45% |
| CCCOc1ccc(NC(=O)CC2C(=O)N(C)C(=S)N2Cc2ccc3c(c2)OCO3)cc1 (centres undefined) |  | -0.216% |
| CN(c1ccccc1)S(=O)(=O)c1cccc(NC(=O)Cc2c(F)cccc2Cl)c1 |  | -8.06% |
| Cc1ccc(-n2c(N)c(C(=O)N3CCOCC3)sc2=S)c(C)c1 | 7.94 µM (active) |  |
| COc1ccc(N2CCN(c3ccc([N+](=O)[O-])cc3Cl)CC2)cc1 |  | -1.48% |
| O=C(NC(CC(=O)N1CCN(c2ccccc2)CC1)c1ccccc1)c1ccccc1Cl (centres undefined) |  | -5.04% |
| COc1ccc(OC(C)C(=O)NCCc2nc3ccccc3[nH]2)cc1 (centres undefined) |  | -0.239% |
| CC1=C(C(N)=O)C(c2ccc3c(c2)OCO3)n2nc(-c3cccc(C)c3)nc2N1 (centres undefined) |  | -3.51% |
| Cc1cc(C=O)c(C)n1-c1ccc(NC2CCCCC2)c([N+](=O)[O-])c1 | 7.94 µM (active) |  |
| Cc1cccc(-n2c(N)cc(=O)nc2SC(C)C(=O)NC2CCCCC2)c1 (centres undefined) |  | -19.7% |
| Cc1ccc(OCC(=O)OC(C)CN(C)Cc2ccccc2)cc1 (centres undefined) |  | -13.4% |
| CC(=O)Nc1ccc(S(=O)(=O)Nc2nc3n(n2)C(c2ccccc2)CC(=O)N3)cc1 (centres undefined) |  | -6.58% |
| S=C(NCC1COc2ccccc2O1)Nc1ccc(Br)cc1 (centres undefined) |  | -26.7% |
| COc1ccc(-c2oc3cc(OC)ccc3c2C(=O)c2ccc(C#N)cc2)cc1 |  | -8.41% |
| O=C(CSc1nnc2ccccn12)c1ccccc1 |  | 78.8% |

| Structure (SMILES) | Potency | activity change, negative = inhibition |
| --- | --- | --- |
| O=C(/C=C/c1ccc(Cl)cc1)N1CCN(c2ccccc2[N+](=O)[O-])CC1 |  | -15% |
| O=C(O)c1ccc(/C=N/NC(=O)c2ccc(Br)cc2)cc1 |  | -2.06% |
| CCc1nnc(NC(=O)c2cccs2)s1 |  | -9.46% |
| COC(=O)/C(C#N)=C/c1occc1C |  | -10.9% |
| Cc1ccc(S(=O)(=O)c2ccc(Cl)cc2)cc1S(=O)(=O)NC(C(=O)O)C(C)C (centres undefined) |  | -5.59% |
| Cn1c(=O)[nH]c(=O)c2c1nc(Br)n2CCCCSc1nc2ccccc2o1 | 25.1 µM (active) |  |
| O=C(Nc1ccccc1)c1nnsc1S(=O)(=O)c1ccc(Cl)cc1 | 11.2 µM (active) |  |
| CC(C)Nc1ncnc2c1nnn2Cc1ccccc1 | 28.2 µM (active) |  |
| CCC(C)(C(=O)NC1CCCCC1)N(C)C(=O)c1ccc2c(c1)OCO2 (centres undefined) |  | -0.912% |
| CCCN=C1NC(=O)C(CC(=O)NCCc2ccc(OC)c(OC)c2)S1 (centres undefined) |  | -5.13% |
| N#CC1=C(N)OC2=C(C(=O)CCC2)C1C1CC=CCC1 (centres undefined) | 20 µM (active) |  |
| O=S(=O)(NCCc1ccncc1)c1ccccc1 |  | -10.2% |
| CCc1nnc(NS(=O)(=O)c2ccc(N=Cc3c(C)[nH]n(-c4ccc(C)cc4)c3=O)cc2)s1 | 25.1 µM (active) |  |
| CCc1nnc(NC(=O)C2CC(=O)N(c3ccc4c(c3)OCCO4)C2)s1 (centres undefined) |  | -28.3% |
| CN(Cc1ccccc1)c1nc2c(c(=O)[nH]c(=O)n2C)n1CCSc1nc2ccccc2[nH]1 |  | -9.14% |
| N#Cc1ccccc1-n1c(N)c(C(=O)N2CCCC2)sc1=S | 25.1 µM (active) |  |
| O=C(COC(=O)/C=C/c1cccc(Cl)c1)NCCc1ccccc1 |  | -5.17% |
| O=C(Nc1ccc2c(c1)OCCO2)c1ccncc1 |  | -1.78% |
| Nc1nnc(SCC(=O)OCc2ccc(Cl)c(Cl)c2)s1 |  | -17.6% |
| CN(c1ccc(C(=O)N2CCc3ccccc3C2)cc1)S(C)(=O)=O | 14.1 µM (active) |  |
| COc1cc(C(=O)NNC(=O)c2ccc(S(=O)(=O)N3CCCCC3)cc2)cc(OC)c1OC |  | 5.41% |
| O=C(NCc1cccs1)C(=O)NCC1OCCCN1S(=O)(=O)c1ccc(F)cc1 (centres undefined) |  | -5.48% |
| COc1cc(NC(=S)NNC(=O)CC(C)C)c(OC)cc1Cl | 31.6 µM (active) |  |
| Cc1cc(=O)[nH]c(SCc2cc(Cl)ccc2OC(F)F)n1 | 14.1 µM (active) |  |

| Structure (SMILES) | Potency | activity change, negative = inhibition |
| --- | --- | --- |
| Cc1c(Cl)cccc1NC(=O)CC1SC(=NCC2CCCO2)NC1=O (centres undefined) |  | -12.3% |
| CC1(C)CC(CCC(=O)Nc2ccccc2Cl)C(=O)O1 (centres undefined) |  | -12.3% |
| CC1CCc2sc(C(=O)N/N=C/C3CCCCC3)cc2C1 (centres undefined) |  | -7.97% |
| O=C1CC(Sc2ncn[nH]2)C(=O)N1c1ccccc1 (centres undefined) | 12.6 µM (active) |  |
| Cc1scc(C(=O)NNC(=S)NCC(C)C)c1C |  | -5.27% |
| Cc1ccc(-n2c(Cc3cccs3)nnc2SCC(=O)OC(C)C)cc1 |  | -15.1% |
| CCc1ccc(C2N3CC4([N+](=O)[O-])CN2CC([N+](=O)[O-])(C3)C4(C)C)cc1 (centres undefined) |  | 2.32% |
| CCOc1cc(/C=N/O)cc(Br)c1OC |  | -21.3% |
| CCCCCn1c(SCCC(C)C)nc2c1c(=O)[nH]c(=O)n2C | 20 µM (active) |  |
| CC(C)(C)c1ccc(C(=O)CSc2ncn[nH]2)cc1 | 25.1 µM (active) |  |
| O=C(Nc1nc2ccccc2s1)c1ccc2c(c1)OCO2 |  | -20.6% |
| CSc1nc(C)cc(SC(C(C)=O)C(=O)Nc2ccccc2)n1 (centres undefined) | 25.1 µM (active) |  |
| COCCNC(=O)c1ccc(N2CCC3(CC2)OCCO3)c([N+](=O)[O-])c1 |  | -17.4% |
| CCOC(=O)C(C)Sc1nnc(CSc2nc3nc(C)cc(C)n3n2)o1 (centres undefined) |  | -7.77% |
| CC1(c2ccccc2)CC(C)(C)N(C(=O)c2cc([N+](=O)[O-])cc([N+](=O)[O-])c2)c2ccccc21 (centres undefined) |  | -4.13% |
| C[C@H]1Cc2c(-c3ccccc3)nc3c(c2CO1)CN(S(=O)(=O)c1ccc(Cl)c2nonc12)CC3 |  | -7.2% |
| Nc1ccc(Nc2ccccc2)cc1 |  | -5.62% |
| O=C(Nc1ccon1)c1sc2ccccc2c1Cl | 15.8 µM (active) |  |
| COc1ccc(-c2[nH]ncc2/C=N/NC(=O)c2cc(Br)ccc2O)c(OC)c1 |  | -16.3% |
| CC(C)c1ccc(/C=C/C(=O)NNC(=O)c2cccnc2)cc1 |  | -6.71% |
| Cn1cccc1/C=C1\SC(=S)N(NC(=O)c2ccc(Cl)cc2)C1=O |  | -8.93% |
| O=C(c1cncc(Br)c1)N1CCN(c2ccc([N+](=O)[O-])cc2)CC1 |  | -27.4% |
| C=C(C(C)=O)C(O)c1cccs1 (centres undefined) |  | -6.13% |
| O=C(COc1cccc(F)c1)Oc1ccc(C(=O)c2ccccc2)cc1 | 7.94 µM (active) |  |

| Structure (SMILES) | Potency | activity change, negative = inhibition |
| --- | --- | --- |
| Cc1ccc(-c2csc3nnc(SCC(=O)NCc4ccco4)n23)cc1 |  | -10.8% |
| CC(=O)Oc1ccc(C(=O)Nc2nccs2)cc1 |  | -13.6% |
| FC(F)(F)c1cc(-c2ccco2)nc(N2CCOCC2)n1 |  | -8.04% |
| O=C(Cc1cccs1)N/N=C/c1ccc(OCc2ccccc2)cc1 |  | -20.3% |
| O=[N+]([O-])c1cc(S(=O)(=O)N2CCCC2)ccc1NN=C1CCCC1 |  | -4.68% |
| COc1ccccc1N1CCN(C(=O)c2ccc(S(=O)(=O)N3CCCCC3)cc2)CC1 |  | -4.4% |
| O=C(NCc1ccco1)c1ccc(Cn2c(=O)c3sccc3n(Cc3ccc(F)cc3)c2=O)cc1 |  | -17.7% |
| O=C(NCCN1CCOCC1)c1cc(Sc2cccc(Cl)c2)nc2ccccc12 |  | -1.7% |
| CCOC(=O)C1=C(C)NC(=S)NC1c1cccs1 (centres undefined) |  | -5.68% |
| Cc1c(Cl)cccc1NC(=S)NCc1ccc2c(c1)OCO2 |  | -5.45% |
| CCc1ccc(NC(=O)C(C)OC(=O)/C=C/c2cccc([N+](=O)[O-])c2)cc1 (centres undefined) |  | -2.79% |
| CC(Sc1nc2cc(Cl)ccc2s1)C(=O)Nc1ccc2c(c1)OCO2 (centres undefined) |  | -22.7% |
| Cc1ccc(C)c(NC(CC(=O)c2ccccc2)C(=O)OCC(=O)c2cccs2)c1 (centres undefined) |  | -4.17% |
| COc1ccc(/C=C(\C#N)C(=O)NCCCn2ccnc2)cc1 |  | -18.4% |
| CCNC(=S)N(CCc1c(C)[nH]c2ccc(C)cc12)Cc1ccco1 |  | -13.1% |
| CC(C)(C)c1ccc(C(=O)NCCC(=O)NCc2ccco2)cc1 |  | -15.3% |
| Cn1cnc([N+](=O)[O-])c1Sc1ccccc1 | 15.8 µM (active) |  |
| COCCNC(=O)COc1ccc(C)c(C)c1 | 20 µM (active) |  |
| Cc1ccccc1CN1CCN(C(=O)c2cccc(F)c2)CC1 |  | 2.95% |
| O=C(NN1C(=O)C2C3C=CC(O3)C2C1=O)c1ccncc1 (centres undefined) |  | 2.88% |
| NS(=O)(=O)c1ccc(CNC(=O)c2ccc(Cl)cc2[N+](=O)[O-])cc1 |  | -16.4% |
| CC(=O)c1c(N2CCN(c3ccc(F)cc3)CC2)nc(=S)n(-c2ccccc2)c1C |  | -7.92% |
